Several values for one entry are separate records, joined by “and”; a condition that tells them apart may be missing. Identical values can stand only once. Records with an inconclusive call do not appear. Activity calls are given as the source filed them.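 Rule for the calls, unless noted: active = mean z-score across replicates of 1.96 or higher in either the MELAS or the Rieske mutant cell line; inactive = the rest.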

Data on eight compounds can be found in PubChem BioAssay.

Assay [1] can be described thus: SU-DIPG-VI glioma cell viability, MIPE4.0 library, CellTiter-Glo luminescence, qHTS (AID 1347066; cut-off not given, nearly all actives have AC50 up to about 30 µM;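 note: cells exposed to compound for 48 hours before readout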). The note with it: CellTiter-Glo ATP luminescence.
Assay [2] can be described thus: sensitizers of A549 cells to miR-34 induction, primary screen, imaging, A549 dox-inducible miR-34, nuclei and caspase counts (AID 1347080;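 active = compounds whose cell count with miR-34 switched on is under 0.7 times the count with it off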). The conditions noted are these: A549 miR-34 inducible, Hoechst nuclei count, 48 h.
The nature of assay [3]: survival rescue of mitochondrial mutant cells in low glucose, primary screen, MELAS cybrids, Rieske KO mouse fibroblasts, CellTiter-Glo (AID 1508586).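 Note: z relative to plate mean and SD of compound and empty wells.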
In assay [4] the target is NAD(+) hydrolase SARM1 (Homo sapiens) (UniProt Q6SZW1). Briefly: SARM1 TIR NADase inhibitors, cell lysate, NAD-Glo luminescence (AID 1508614;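 active = compound whose remaining NAD level is above about 45 nM, limit read from the data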;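 note: higher remaining NAD means stronger inhibition of SARM1 NADase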). The conditions noted are these: SAM-TIR HEK293T lysate NADase, at 1 µM, stronger effect = higher value.
Assay [5] can be described thus: viability rescue of complex I mutant cybrids, primary screen, cell-based, galactose medium, ATP luminescence (AID 1645843;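 active = z-score of at least 1.8 in each of two replicates, scored against plate mean and spread of sample wells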;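 note: positive z means more ATP and so rescue of galactose-driven cybrid death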). The conditions noted are these: complex I mutant cybrid cells, 72 h, stronger effect = higher value.
A short description of assay [6]: SU-DIPG-XXV glioma cell viability, MIPE5.0 library, qHTS (AID 1347068; cut-off not given, nearly all actives have IC50 up to about 30 µM).
The target of assay [7] is Mitogen-activated protein kinase 7 (Homo sapiens) (UniProt Q13164). Briefly: ERK5 transactivation activators in reporter cells, primary screen, cell-based, HTS (AID 1508626;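 active = luciferase signal above three times the same-plate solvent-only control wells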;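 note: luciferase driven by Gal4-ERK5 fusion binding five Gal4 sites before minimal TATA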). The conditions noted are these: HeLa Gal4-ERK5 transactivation, 18 h, at 5 µM, stronger effect = higher value.
Assay [8] can be described thus: phospholipid biosynthesis inhibitors in animal cells, primary screen, cell-based, LOPAC library, screen 4 (AID 1347384; call rule not given here). The note with it: phospholipid biosynthesis inhibition screen, at 10 µM.
[9] abbreviates: measured here: total cells with miR-34 induction, stronger effect = lower value.
The mark [10] stands for this setting: MELAS cybrid survival, CellTiter-Glo 48 h, stronger effect = higher value.
The mark [11] stands for this setting: Rieske KO mouse fibroblast survival, CellTiter-Glo 72 h.
[12] abbreviates: stronger effect = lower value, cell number ratio, induced over uninduced.
Setting [13] is: measured here: relative caspase fold change +Dox/-Dox.
Where [14] appears, read: measured here: total cells without miR-34 induction.

Chain of Mitogen-activated protein kinase 7 (Homo sapiens) (Q13164 whole entry, looked up, the tested form may be a part): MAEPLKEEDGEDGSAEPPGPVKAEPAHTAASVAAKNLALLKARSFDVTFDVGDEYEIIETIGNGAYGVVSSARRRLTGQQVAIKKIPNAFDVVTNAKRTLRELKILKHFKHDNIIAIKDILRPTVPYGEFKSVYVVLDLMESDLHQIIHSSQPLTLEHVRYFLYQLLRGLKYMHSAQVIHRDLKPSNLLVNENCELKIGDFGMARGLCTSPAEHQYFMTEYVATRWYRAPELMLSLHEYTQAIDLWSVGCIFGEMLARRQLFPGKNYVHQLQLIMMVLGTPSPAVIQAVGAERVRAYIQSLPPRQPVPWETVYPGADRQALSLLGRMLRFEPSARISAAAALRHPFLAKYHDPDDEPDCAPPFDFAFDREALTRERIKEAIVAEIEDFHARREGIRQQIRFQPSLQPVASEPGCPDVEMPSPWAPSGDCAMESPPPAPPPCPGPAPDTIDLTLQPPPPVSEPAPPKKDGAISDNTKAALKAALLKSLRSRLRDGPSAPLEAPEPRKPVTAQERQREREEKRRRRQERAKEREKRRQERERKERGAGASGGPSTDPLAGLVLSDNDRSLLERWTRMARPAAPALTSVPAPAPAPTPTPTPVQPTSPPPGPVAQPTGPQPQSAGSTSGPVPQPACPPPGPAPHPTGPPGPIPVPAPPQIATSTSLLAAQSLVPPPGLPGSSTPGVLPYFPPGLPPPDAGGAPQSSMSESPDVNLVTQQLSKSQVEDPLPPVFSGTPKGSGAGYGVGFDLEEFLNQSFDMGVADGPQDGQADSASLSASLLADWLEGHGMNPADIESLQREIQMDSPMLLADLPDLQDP
Chain of NAD(+) hydrolase SARM1 (Homo sapiens) (Q6SZW1 whole entry, looked up): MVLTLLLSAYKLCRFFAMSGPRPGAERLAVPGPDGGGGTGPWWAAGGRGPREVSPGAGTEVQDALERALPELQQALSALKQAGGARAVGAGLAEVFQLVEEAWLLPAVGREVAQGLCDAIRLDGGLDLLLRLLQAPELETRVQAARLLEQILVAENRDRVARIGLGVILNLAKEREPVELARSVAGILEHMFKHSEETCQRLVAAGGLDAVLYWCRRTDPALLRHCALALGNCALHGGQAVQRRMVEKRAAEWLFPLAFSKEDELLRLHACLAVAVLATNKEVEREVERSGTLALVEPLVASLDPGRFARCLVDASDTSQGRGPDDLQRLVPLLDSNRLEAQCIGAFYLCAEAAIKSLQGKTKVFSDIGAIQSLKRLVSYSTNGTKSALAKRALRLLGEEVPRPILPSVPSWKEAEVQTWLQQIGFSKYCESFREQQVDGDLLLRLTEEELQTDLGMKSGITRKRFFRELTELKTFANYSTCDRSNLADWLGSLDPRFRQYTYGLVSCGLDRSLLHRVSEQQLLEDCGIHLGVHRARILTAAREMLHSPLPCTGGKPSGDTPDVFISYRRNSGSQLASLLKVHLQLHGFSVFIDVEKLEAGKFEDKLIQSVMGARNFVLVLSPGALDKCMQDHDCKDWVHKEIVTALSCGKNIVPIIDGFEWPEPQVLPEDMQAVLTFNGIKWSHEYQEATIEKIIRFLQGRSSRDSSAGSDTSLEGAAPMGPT

`COC(=O)C1=C(C)NC(C)=C(C(=O)OC(C)C)C1c1cccc2nonc12` (stereo not given): the compound was classed as inactive in assay [1]. In assay [2] (setting [9]), the cell count was 7780 and 7900 and 7270. For the same compound, the z-score in assay [3] (setting [10]) is -0.382 (inactive) and 0.324 (inactive); in assay [3] (setting [11]), 1.22 and 0.935; in assay [5] it was 1.15 (inactive). Besides, the remaining NAD in assay [4] is 10 nM (inactive).
For `COc1cc([C@H]2Oc3cc([C@H]4Oc5cc(O)cc(O)c5C(=O)[C@@H]4O)ccc3O[C@@H]2CO)ccc1O`, the call in assay [1] and in assay [6] was inactive. Moreover, the luciferase signal in assay [7] is 64 AU (inactive).
Turning to `COc1ccc2c(c1)c(CC(=O)OCC(=O)O)c(C)n2C(=O)c1ccc(Cl)cc1`, the call in assay [1] was inactive. Further, the fold change is 0.914 (inactive) and 0.85 (inactive) and 0.854 (inactive) in assay [2] (setting [12]); 1.04 and 0.882 and 1.4 in assay [2] (setting [13]). For the same compound, the cell count is 8990 and 8100 and 8980 in assay [2] (setting [9]); 9840 and 9530 and 10500 in assay [2] (setting [14]). The z-score is -0.366 (inactive) and 0.477 (inactive) and -0.419 (inactive) in assay [3] (setting [10]); 0.51 and 0.248 and -0.275 in assay [3] (setting [11]); 0.565 (inactive) in assay [5]. Besides, the remaining NAD in assay [4] was 10 nM (inactive). For the same compound, in assay [7], the luciferase signal is 52 AU (inactive).
In the case of `Cc1cn([C@H]2C=C[C@@H](CO)O2)c(=O)[nH]c1=O`, the call in assay [1] and in assay [8] was inactive. Further, the fold change in assay [2] (setting [12]) was 0.956 (inactive) and 1.02 (inactive); in assay [2] (setting [13]), 1.47 and 1.86. For the same compound, the cell count in assay [2] (setting [9]) was 8230 and 8880; in assay [2] (setting [14]), 8610 and 8700. Also, the z-score was 0.426 (inactive) in assay [3] (setting [10]); -0.562 in assay [3] (setting [11]); 0.32 (inactive) and 1.07 (inactive) in assay [5]. Also, the remaining NAD in assay [4] was 21 nM (inactive).
`Cc1ncc([N+](=O)[O-])n1CCO`: the compound was classed as inactive in assay [1]. Also, the z-score in assay [3] (setting [10]) was -0.252 (inactive) and -0.693 (inactive) and 0.0516 (inactive); in assay [3] (setting [11]), 0.34 and -0.0287 and -0.879; in assay [5], 1.04 (inactive) and 0.355 (inactive). For the same compound, the remaining NAD in assay [4] was 10 nM (inactive). For the same compound, the luciferase signal in assay [7] was 56 AU (inactive).
With `CC(=O)Oc1ccccc1C(=O)Nc1ncc([N+](=O)[O-])s1`, the AC50 in assay [1] was 9.59 µM (active). Moreover, the result in assay [6] was inactive. The fold change is 1.08 (inactive) and 0.866 (inactive) in assay [2] (setting [12]); 1.12 and 1.29 in assay [2] (setting [13]). Besides, the cell count in assay [2] (setting [9]) is 2500 and 6120; in assay [2] (setting [14]), 2310 and 7070. For the same compound, the z-score in assay [3] (setting [10]) was -0.496 (inactive) and -0.13 (inactive); in assay [3] (setting [11]) it was -2.39 and 0.602; in assay [5], -1.79 (inactive). Besides, in assay [4], the remaining NAD was 10 nM (inactive).
In the case of `Cc1onc(-c2ccccc2Cl)c1C(=O)N[C@@H]1C(=O)N2[C@@H]1SC(C)(C)[C@@H]2C(=O)O`, the outcome in assay [1] was inactive. In addition, the fold change in assay [2] (setting [12]) was 0.913 (inactive) and 0.866 (inactive); in assay [2] (setting [13]), 1.38 and 0.839. The cell count in assay [2] (setting [9]) is 8800 and 10900; in assay [2] (setting [14]) it was 9640 and 12500. Besides, the z-score in assay [3] (setting [10]) is 1.06 (inactive); in assay [3] (setting [11]) it was 0.283. Also, the remaining NAD in assay [4] is 10 nM (inactive). In addition, the luciferase signal in assay [7] is 24 AU (inactive).
On to `COCCCC/C(=N\OCCN)c1ccc(C(F)(F)F)cc1`, for which the compound was called inactive in assay [1] and in assay [8]. For the same compound, the fold change was 0.98 (inactive) and 0.926 (inactive) and 0.976 (inactive) in assay [2] (setting [12]); 1.02 and 0.609 and 0.939 in assay [2] (setting [13]). Moreover, the cell count in assay [2] (setting [9]) is 9020 and 8820 and 7770; in assay [2] (setting [14]), 9200 and 9520 and 7960. The z-score is 0.622 (inactive) in assay [3] (setting [10]); -0.626 in assay [3] (setting [11]); -0.665 (inactive) and -0.645 (inactive) in assay [5]. For the same compound, the remaining NAD in assay [4] was 10 nM (inactive). In assay [7], the luciferase signal was 88 AU (inactive).
